The list is not random: actives were taken first. Their share in the collection is about 2.6%.
APOBEC3G inh: APOBEC3G (human) deaminase inhibition. Q9HC16. recombinant A3G, ssDNA deamination FAM/TAMRA fluorescence. 0.28% of 330,000 active. inhibition, % at 20 µM. AID 493012;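 active = inhibition of at least 40% at 20 µM, with no more than 30% in the related APOBEC3A deaminase screen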
Target sequence (Q9HC16 whole entry, looked up): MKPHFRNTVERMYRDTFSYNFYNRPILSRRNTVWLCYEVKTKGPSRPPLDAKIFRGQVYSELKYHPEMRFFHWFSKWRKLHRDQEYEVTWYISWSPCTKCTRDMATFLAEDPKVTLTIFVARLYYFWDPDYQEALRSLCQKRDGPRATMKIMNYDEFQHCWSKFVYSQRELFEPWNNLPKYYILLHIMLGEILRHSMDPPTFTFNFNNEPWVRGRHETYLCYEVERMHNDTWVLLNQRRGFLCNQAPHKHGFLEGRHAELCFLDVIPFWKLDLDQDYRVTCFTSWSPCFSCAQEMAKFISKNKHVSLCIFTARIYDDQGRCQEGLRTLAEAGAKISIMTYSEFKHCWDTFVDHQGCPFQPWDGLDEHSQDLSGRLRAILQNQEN
eIF4H inh: inhibitors of RNA binding by human eIF4H; inhibition, % at 35 µM; 0.94% of 290,000 active; Q15056; eIF4H fluorescence polarization binding assay;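 note: calls also rest on retests at 20 µM and on dose response follow-up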
PABP FP inh: PABP-poly(A) binding inhibition; P11940; PABP-poly(A) RNA binding, fluorescence polarization; calls only at 35 µM; 1% of 290,000 active;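 note: calls also rest on retests at 20 µM and on dose response follow-up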
PABP1 MLLE inh: blocks PAM2 peptide binding to the PABP1 MLLE domain; GST-MLLE / FITC-PAM2 fluorescence polarization; inhibition, % at 20 µM; 0.36% of 360,000 active; in the data active = inhibition above about 35%, passing the limit was not always enough
PHOSPHO1 inh: PHOSPHO1 (human) inhibition | 1.1% of 290,000 active | recombinant PHOSPHO1, absorbance phosphatase assay | inhibition, % at 13.3 µM | AID 1565; in the data active = inhibition above about 60%
A3A deaminase: inhibitors of human APOBEC3A DNA deaminase | P31941 | recombinant A3A, FAM/TAMRA ssDNA deamination fluorescence | inhibition, % at 20 µM | 0.41% of 330,000 active;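 active = at least 40% inhibition at 20 µM here, with at most 30% in a related deaminase screen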
Target sequence (P31941 whole entry, looked up): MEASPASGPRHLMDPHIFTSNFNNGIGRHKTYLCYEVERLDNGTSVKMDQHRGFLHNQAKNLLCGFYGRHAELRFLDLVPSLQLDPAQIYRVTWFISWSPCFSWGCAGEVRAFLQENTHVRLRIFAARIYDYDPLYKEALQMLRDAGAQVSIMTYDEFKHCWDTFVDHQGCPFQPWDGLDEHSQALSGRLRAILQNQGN
Each line names hits and unclear results; the compound was inactive in the other large screens. Unless noted, the rule behind the calls is not given here.

CC(C)CC(C(=O)NC(C)(C)C)N(Cc1ccccc1Cl)C(=O)c1snc(C(N)=O)c1N (stereo unspecified)	none
CN(C)C(=O)c1c([N+](=O)[O-])ncn1C	none
COC(=O)C1=C(O)/C(=C\c2sccc2C)N=C1C	eIF4H inh 65, PABP FP inh active
Cc1c(C)n(C(=O)CSc2nccn2C)c2ccccc12	PHOSPHO1 inh 61.1
COCCN1CCc2[nH]c(=S)[nH]c(=O)c2C1	none
O=C(NCC(=O)N1CCOCC1)c1ccc(Br)o1	none (no result: eIF4H inh, PABP FP inh, PHOSPHO1 inh)
Cc1ccc(C(=O)Nc2ccc(N3CCN(C(=O)c4cccs4)CC3)cc2)c(Cl)c1	none
c1ccc(Cc2nn3c(Cn4nnc5ccccc54)nnc3s2)cc1	PHOSPHO1 inh 91.3
S=c1[nH]nc(COc2ccccc2)n1C1CCCCC1	PHOSPHO1 inh 65.5
COc1ccccc1Cc1c(-c2ccco2)nc2c(C)cc(Br)cn12	none (no result: APOBEC3G inh, eIF4H inh, PABP FP inh, PHOSPHO1 inh, A3A deaminase)
Clc1ccc(-c2cn3nc4c(nc3n2)CCCC4)cc1	PHOSPHO1 inh 88
CN(Cc1ccccc1)C(=O)c1ncn(Cc2ccccc2)c1C(=O)N(C)Cc1ccccc1	none (no result: eIF4H inh, PABP FP inh, PHOSPHO1 inh)
Cc1ccc2nc(C)c(C(=O)N/N=C/c3ccco3)cc2c1	none
N/C(Cc1cccc2ccccc12)=N\OC(=O)c1cccs1	eIF4H inh 84, PABP FP inh active
CC(=O)N1c2ccccc2N2C(c3c(C)c(C)cc(C)c3C)=NON12	none (no result: APOBEC3G inh, A3A deaminase)
COC(=O)CCC/C=C1/SCC(NC(=O)c2ccccc2)C1=O (stereo unspecified)	PHOSPHO1 inh 64
CC1(C)CC(=O)C/C(=N/NC(=O)c2ccc(-c3ccccc3)cc2)C1	none
CCc1cc(C(=O)N2CCOCC2)c(NC2=NS(=O)(=O)c3ccccc32)s1	PHOSPHO1 inh 84
COCCNC(=O)CN(C(=O)CCC(=O)Nc1ccccn1)c1ccccc1F	none
CCOC(=O)c1c(-c2ccccc2)csc1NC(=O)C1CCCO1 (stereo unspecified)	PABP1 MLLE inh 39, PHOSPHO1 inh 72
Cc1nn(C)c(C)c1NC(=O)COc1ccc(Cl)cc1Br	none (no result: eIF4H inh, PABP FP inh, PHOSPHO1 inh)
Cc1nc(NC(C)C(=O)O)c2nc(C)oc2n1 (stereo unspecified)	PHOSPHO1 inh 62.3
Cc1sc2nc(N)sc2c1C	PHOSPHO1 inh 89.5
S=c1nc2c(n[nH]1)c1ccccc1n2CCc1ccccc1	PABP1 MLLE inh 38.7 (no result: PHOSPHO1 inh)
COC(=O)C1(CC2CC(c3ccncc3)=NO2)CCN(C(=O)OC(C)(C)C)CC1 (stereo unspecified)	none (no result: eIF4H inh, PABP FP inh, PHOSPHO1 inh)
Cc1ccccc1Nc1nnc(SCC(=O)NCc2ccco2)s1	PHOSPHO1 inh 86.6
CC(C)(C)S(=O)(=O)c1cnc(N2CCCC2)nc1N	none
O=C(NCCO)Nc1ccc(Cl)cc1	PHOSPHO1 inh 69
CN1/C(=C\C=C(/C#N)C(=O)Nc2ccccc2F)C(C)(C)c2ccccc21	PABP FP inh active
Cc1cc(=O)oc2c(CN3CCCC3)c(O)c(Cl)cc12	none
Cc1c(N=Cc2cc(Br)cc(Br)c2O)cccc1C(=O)O	none
CCc1ccc(OCC(=O)Nc2cccc3c2CCCC3)cc1	eIF4H inh inconclusive, PABP FP inh active
CCn1cc(-c2ccnc3cc(C(=O)O)nn23)c(C)n1	none
COc1cc(NC(=S)Nc2ccc(OC(F)F)cc2)cc(OC)c1	PABP1 MLLE inh 41
CCSc1nnc(NC(=O)C2CCN(S(=O)(=O)c3c(C)c(C)cc(C)c3C)CC2)s1	none (no result: PABP1 MLLE inh)
CCN(Cc1cccs1)C(=O)CN1CCN(S(=O)(=O)c2ccc3c(c2)OCCCO3)CC1	none (no result: eIF4H inh, PABP FP inh, PHOSPHO1 inh)
CC(C)CC[n+]1ccn(-c2nc3ccccc3nc2[N-]S(=O)(=O)c2ccc(Cl)cc2)c1	none
Cc1ccc(S(=O)(=O)CC(=O)Nc2nnc(C(C)(C)C)s2)cc1	PABP1 MLLE inh 38
COc1ccc(S(=O)(=O)N2CCOCC2)cc1C(=O)Nc1ccc2c(c1)OCO2	none
CC(C)(C)c1nnc(NC(=S)Nc2ccccc2)s1	eIF4H inh inconclusive, PABP FP inh inconclusive, PABP1 MLLE inh 43
CCOc1ccc(NC(=O)c2ccc3c(=O)n4c(nc3c2)CCCCC4)cc1	none (no result: eIF4H inh, PABP FP inh)
COc1ccc(OCc2nn3c(-c4cccc(OC)c4)nnc3s2)cc1	none
COc1cc(OC)cc(C(=O)Nc2nnc(NC(=S)Nc3ccccc3)s2)c1	none
O=C(CCNC(=O)c1ccco1)NCc1ccc(C(=O)O)cc1	none (no result: eIF4H inh, PABP FP inh, PHOSPHO1 inh)
O=C(Cc1ccc2c(c1)CCCC2)Nc1ccccc1Br	PABP1 MLLE inh 38.5
COc1ccccc1CNC(=O)CCc1nnc2ccc(NCCCN3CCCC3=O)nn12	none
Cc1cccc(C)c1N(CC(=O)N/N=C/c1cc(Br)c(C)o1)S(C)(=O)=O	none
O=C(CSc1n[nH]c(-c2ccncc2)n1)Nc1ccc(Cl)cc1	none
COc1cccc(CNC(=O)CN2C(=O)COc3ccc(S(=O)(=O)N4CCCC4)cc32)c1	none
CC1CCN(c2ccc(NC(=S)NC(=O)c3ccc(-c4cccc([N+](=O)[O-])c4)o3)cc2)CC1	PABP1 MLLE inh 40.5
COC(=O)c1sc(NC(=O)c2c(-c3ccccc3)noc2C)nc1C	PHOSPHO1 inh 65.8
C=CCn1c(-c2cccn(Cc3ccc(Cl)cc3)c2=O)n[nH]c1=S	PHOSPHO1 inh 99
Cc1ccccc1-n1c(=O)cc(N2CCc3ccccc3C2)[nH]c1=O	eIF4H inh 79, PABP FP inh active
COC(=O)CCCC1=CC2=C(c3ccccc3)C(=O)C(C)(OC(=O)C3CCCC3)C(=O)C2=CN1Cc1ccco1 (stereo unspecified)	PABP FP inh active
Cc1ccc(-n2c(C)cc(/C=N/Nc3ccc([N+](=O)[O-])cn3)c2C)cc1	PHOSPHO1 inh 101
S=c1[nH]nc(-c2n[nH]c3c2CCC3)n1/N=C/C=C/c1ccco1	eIF4H inh 90, PABP FP inh active
Cc1cc(=O)oc2c(CN3CCC(C)CC3)c(O)c(Cl)cc12	eIF4H inh inconclusive, PABP FP inh inconclusive, PABP1 MLLE inh 51.2
Cc1ccc(CNC(=O)c2ccc(Br)o2)cc1	none
CC(C)Cn1c(-c2ccco2)csc1=Nc1cccnc1	none
Cc1ccc(-c2cc(C(=O)N/N=C/c3c[nH]c4ccccc34)n[nH]2)o1	PABP FP inh active
COc1cc(C(=S)N2CCOCC2)cc(OC)c1OS(=O)(=O)c1ccc(C)cc1	PABP1 MLLE inh 42
COc1ccc(/C(C)=N/N=C(\C)c2ccc(OC)cc2OC)c(OC)c1	none
COc1ccc(C(N)=S)c(OC)c1	PABP1 MLLE inh 38.6
CC1=NN(c2ccc(Cl)c(C(=O)O)c2)C(=O)C1	none
O=C(O)CCc1ccc(-c2cccs2)o1	eIF4H inh 70, PABP FP inh active
COc1ccc(-c2ccc(/C=N/N3C(=O)C4C5C=CC(C6CC56)C4C3=O)o2)c([N+](=O)[O-])c1 (stereo unspecified)	eIF4H inh 64, PABP FP inh active

Assay outcomes as filed in PubChem.
